40 sequences from the supplement of paper PMC10338343 can be followed below.

± gives the standard deviation.

For this test, the system named is EfPiwi piRISC loaded with L1MC piRNA (26 nt). Briefly: pre-steady-state target cleavage rate (min^-1); auxiliary factor: 500 nM Ephydatia muelleri Gtsf1; guide: L1MC piRNA 5'p-UAACUAAAUACUAUGCAAGCUGUAGG; MIWI and MILI are mouse PIWI proteins and EfPiwi is from a freshwater sponge; tags in brackets are library labels; higher = faster piRNA-guided slicing of the target. An outline of the steps: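 Cleave-'n-Seq measured uncleaved targets by sequencing after a transcribed, DNA-blocked target RNA library […] was mixed with 1 nM active affinity-purified piRISC holding one synthetic guide, with or without 500 nM GTSF1 partner protein, at 33 °C in HEPES–potassium acetate buffer for 0–8 or 0–960 min. Counts were normalised to depth and to weakly complementary targets, three trials were pooled, and k3 was capped at 0.0001 min^-1. A burst-and-steady-state fit gave the pre-steady-state cleavage rate.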
As to UCCUGGUACAGCUUGCAAGUAUUUAGUUA, the “pre-steady-state target cleavage rate” value was 0.00546 ± 0.0031.

As to UCCUGGUUGUGCUUGCAUAGUAUUUAGUUA, the “pre-steady-state target cleavage rate” value turned out to be 0.0119 ± 0.0045.

Consider UCCUCCUACAGCUUGGAUAGUAUUUAGUAA, for which the “pre-steady-state target cleavage rate” value amounted to 0.00895 ± 0.0035.

As to “UCCUGGAUGUCGUUGCAUAGAUAAAUCAAA [g11:g18:cont:t1A]”, the “pre-steady-state target cleavage rate” value is less than 0.0001.

Turning to “UCCUGGAUGAGCUUGCAUAGUAUUUAGUUC [g2:g21:cont:t1C]”, the “pre-steady-state target cleavage rate” value worked out at 0.039 ± 0.01.

For UCCUGGAUGAGCUUGGAUAGUAUUUAGAAA, the “pre-steady-state target cleavage rate” value stood at 0.00463 ± 0.0034.

As for UCCUGGAACAGCUUCCAUAGUAUUUAGAUA, the “pre-steady-state target cleavage rate” value was determined as 0.00228 ± 0.0017.

For the sequence UCCUGGAUGUCGAACGAUACAUUUUAGUUA, the “pre-steady-state target cleavage rate” value is less than 0.0001.

With UCCUGGAUGUCGUUCCAUAGUAAUUAGUUA, the “pre-steady-state target cleavage rate” value was less than 0.0001.

Turning to UCCUGGUACAGCUUGCAAAGUAUUAAGUUA, the “pre-steady-state target cleavage rate” value came out at 0.00292 ± 0.0026.

Take UCCUGCUACAGCGUGCAUAGUAUUUAGUUA: the “pre-steady-state target cleavage rate” value was determined as 0.0101 ± 0.0026.

Take UCCUGGAUCAGGUUGCAUAGUAUUUAGUAA: the “pre-steady-state target cleavage rate” value was 0.00537 ± 0.0021.

With UCCUGCUACAGCUUGCAUAGUAUAUAGUUA, the “pre-steady-state target cleavage rate” value turned out to be 0.00448 ± 0.0019.

As to UCCUGGAUGUCGAACCAUAGUAUUUACGUUA, the “pre-steady-state target cleavage rate” value was less than 0.0001.

Consider UCCUCCUACAGGUUGGAUAGUAUUUAGUUA, for which the “pre-steady-state target cleavage rate” value was found to be 0.0118 ± 0.0028.

Regarding UCCUGCUACAGCUUGCAUAGUAUUUACGUUA, the “pre-steady-state target cleavage rate” value turned out to be 0.00429 ± 0.002.

For UCCUCCGACAGCUUGCAUAGUAUUUAGUUA, the “pre-steady-state target cleavage rate” value is 0.101 ± 0.026.

UCCUCCUACAGCUGUGCAUAGUAUUUAGUUA: the “pre-steady-state target cleavage rate” value is 0.0425 ± 0.015.

On to UCCUGCUACAGCUAGCAUACUAUUUAGUUA, for which the “pre-steady-state target cleavage rate” value came to 0.0063 ± 0.0019.

UCCUGGAUGUCGAACGUAUGUCUUUAGUUA: the “pre-steady-state target cleavage rate” value was less than 0.0001.

Take UCCUCCUACAGCAUUGCAUAGUAUUUAGUUA: the “pre-steady-state target cleavage rate” value was 0.0213 ± 0.0068.

Consider UCCUGCUACAGCUUGCAUAGUAUAUAGAUA, for which the “pre-steady-state target cleavage rate” value was determined as 0.00352 ± 0.0017.

Take UCCUCCUACACGAUGCAUAGUAUUUAGUAA: the “pre-steady-state target cleavage rate” value was 0.00453 ± 0.0027.

On to UCCUGCUACAGCUUGCAUAGUAAUUUCAAA, for which the “pre-steady-state target cleavage rate” value stood at 0.00378 ± 0.0027.

In the case of UCCUGGAUGUGCUUGCAUAGUAUUUACUAA, the “pre-steady-state target cleavage rate” value is 0.146 ± 0.073.

As to UCCUGGAACAGGUUGCAUAGUUUUUAGUUA, the “pre-steady-state target cleavage rate” value amounted to 0.00366 ± 0.0018.

With UCCUGGAUGUCGAACGUAAGUAUUUCAGUUA, the “pre-steady-state target cleavage rate” value was less than 0.0001.

With UCCUCCUACAGCUUCCAUAGUAUUUAGAUA, the “pre-steady-state target cleavage rate” value stood at 0.00393 ± 0.0021.

As to UCCUGGAUCAGCUAGCAUACUAUUUAGUUA, the “pre-steady-state target cleavage rate” value came to 0.00342 ± 0.0018.

In the case of UCCUGGAUGUCGAACGUAUCUAUUAUCUUA, the “pre-steady-state target cleavage rate” value is less than 0.0001.

On to UCCUGGAUGUCGAACGAUAGUAUUAUAGUUA, for which the “pre-steady-state target cleavage rate” value is less than 0.0001.

Turning to UCCUGGAUCAGUUGCAUAGUAUUUAGUUA, the “pre-steady-state target cleavage rate” value was 0.0258 ± 0.0051.

For UCCUCCUACAGCUUGCAAAGUAUUUAGAAA, the “pre-steady-state target cleavage rate” value stood at 0.00344 ± 0.0017.

For “UCCUGGAUGUCGAACCAUAGUAUUUAGUUC [g2:g15:cont:t1C]”, the “pre-steady-state target cleavage rate” value was less than 0.0001.

For the sequence UCCUGCUACAGCUGGCAUAGUAUUUAGUUA, the “pre-steady-state target cleavage rate” value was 0.00937 ± 0.0024.

For the sequence UCCUGGUACAGCUUGCAUGGUAUUUAGUUA, the “pre-steady-state target cleavage rate” value amounted to 0.00828 ± 0.0033.

As for UCCUCCUACAGCUUGCAUAGUAUUAUGUAA, the “pre-steady-state target cleavage rate” value amounted to 0.00434 ± 0.0026.

For the sequence UCCUGGAACAGCUUGCAUAGUACUUUAGUUA, the “pre-steady-state target cleavage rate” value turned out to be 0.00922 ± 0.0033.

With UCCUGGAUCAGCAUGCAUAGUAUUAAGUUA, the “pre-steady-state target cleavage rate” value was 0.00392 ± 0.002.

Take UCCUGCUACAGCAUGCAAAGUAUUUAGUUA: the “pre-steady-state target cleavage rate” value was found to be 0.00845 ± 0.0025.
